Compounds with a hit are over-represented: about 4% of the library has one in this group of screens.
NALP1 inh = blocks the NALP1 inflammasome reconstituted in yeast; 0.61% of 280,000 active; inhibition, % at 10 µM; S. cerevisiae NALP1/ASC/caspase-1 growth, X-gal OD620, 72 h; in the data active = inhibition mostly above about 24%, no sharp cut-off; inactive = mostly below about 32%
NALP3 yeast inh = inhibitors of NALP3 inflammasome in yeast; inhibition, % at 10 µM; Yeast reconstituted NLRP3/ASC/caspase-1, beta-gal luminescence, 24 h; AID 2825; 0.39% of 330,000 active;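 active = inhibition of 50% or more; inactive = inhibition below 50%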
tim23-1 inh = inhibits growth of tim23-1 mutant yeast; S. cerevisiae tim23-1 growth, BacTiter-Glo luminescence, 24 h; inhibition, % at 20 µM; 1.3% of 330,000 active;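 active = growth inhibition of the mutant yeast at or above 50%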;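 also: temperature-sensitive mutant grown at 25 °C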
tim10-1 inh = growth inhibitors of tim10-1 mutant yeast; inhibition, % at 20 µM; S. cerevisiae tim10-1 ts strain growth, BacTiter-Glo, 24 h; 2.2% of 330,000 active; AID 463190;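 active = inhibition of at least 40%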;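 also: mutant grown at 25 °C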
TIM10 inh = growth inhibitors of TIM10 yeast strain; S. cerevisiae TIM10 strain growth, BacTiter-Glo luminescence, 24 h; inhibition, % at 10 µM; 1.4% of 330,000 active;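 active = inhibition of 40% or more at the single tested concentration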;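 also: wild-type TIM10 isogenic control strain grown at permissive 25 °C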
tim23-1 conf = confirmation of tim23-1 mutant yeast growth inhibitors; shares compounds with tim23-1 inh; S. cerevisiae tim23-1 growth, BacTiter-Glo luminescence, 24 h; inhibition, % at 20 µM; 83% of 4,400 active; AID 463218;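 active = inhibition above about 39% in either of two replicate wells at 20 µM, limit read from the data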;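 also: temperature-sensitive tim23-1 mutant grown at 25 °C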
Large screens that a line does not name were inactive (follow-up assays come after a bar, where shown); ! = not active in a repeat.

O=c1oc2ccccc2nc1/C=C(\O)c1ccccc1	none (no result: NALP1 inh)
CCCCCCCCO	none (no result: NALP1 inh)
COc1cccc(CN(C)C(=O)CCNC(=O)c2ccc(Br)cc2)c1	none
Cc1cc2c3c(c1)C(C)CC(C)(C)N3C(=O)C2=O (centres undefined)	tim23-1 inh 53 | tim23-1 conf 55
O=C(c1cc(Br)c(Br)s1)N1CCc2ccccc2C1	tim23-1 inh 52 (no result: NALP1 inh) | tim23-1 conf 53
NC(=S)N/N=C/c1ccc(-c2ccc(Cl)c(Cl)c2)o1	tim23-1 inh 58 | tim23-1 conf 60
CC(C)Nc1nc(N)c(C(=O)C23CC4CC(CC(C4)C2)C3)s1	tim23-1 inh 53 (no result: NALP1 inh) | tim23-1 conf 56
O=C1CS(=O)(=O)N(Cc2ccc(F)cc2)c2ccccc21	tim23-1 inh 53 (no result: NALP1 inh, NALP3 yeast inh) | tim23-1 conf 47
COc1ccc(C(CC(=O)O)c2ccc3c(c2)OCO3)cc1 (centres undefined)	none
Cc1ccccc1Nc1nc(N)nc(CSc2nc3ccccc3s2)n1	none
Nc1c(C(=O)NCc2ccccc2)c2nc3ccccc3nc2n1CCCN1CCOCC1	none
C[C@@H]1C(c2ccccc2)=NN(c2ccc(Br)cc2)[C@H]1C(=O)N1CCOC1=O	tim23-1 inh 58.8 (no result: NALP1 inh, NALP3 yeast inh) | tim23-1 conf 45.3
CCOc1cc2c3c(c1)C(C)CC(C)(C)N3C(=O)C2=O (centres undefined)	tim23-1 inh 50 | tim23-1 conf 55
CCCN(CC1CC1)C(=S)NC(=O)C1CC1	none
Cc1ccccc1NC(=O)COC(=O)c1cc(S(=O)(=O)N2CCOCC2)ccc1C	none (no result: NALP1 inh)
OCCNCCCOc1ccc(Cl)cc1Br	none
COc1ccc(Cl)cc1NCCC(O)c1ccc(F)cc1 (centres undefined)	none
O=C(Nc1cccc(F)c1)N1CC=C(c2ccc(Cl)cc2)CC1	NALP1 inh 39, tim23-1 inh 59 | tim23-1 conf 72
Cn1c(CO)cnc1S(=O)(=O)Cc1c(Cl)cccc1Cl	none
CCOc1ccccc1N1CCN(C(=S)NCc2ccco2)CC1	none
O=C(CN1C(=O)c2ccccc2C1=O)NC1CCC(O)CC1 (centres undefined)	none (no result: NALP1 inh)
O=Cc1cccc(OCc2cccc3ccccc23)c1	tim23-1 inh 57 | tim23-1 conf inactive
Oc1ccc2ccccc2c1/C=N/Nc1nnc(-c2ncc[nH]2)c2ccccc12	tim23-1 inh 69 | tim23-1 conf 65
CCOC(=O)/C(=C\c1cn(C)c2ccccc12)[N+](=O)[O-]	tim23-1 inh 54.3 (no result: NALP1 inh) | tim23-1 conf 57.6
COc1cc(/C=C/C(=O)c2ccc(C)cc2)ccc1OCC#N	none (no result: NALP1 inh)
OCC1(CCc2ccccc2)CCN(Cc2ccccc2Cl)CC1	none
CC1(C)CC(=O)C(N=Nc2ccc3ncsc3c2)=C(O)C1	tim23-1 inh 60 | tim23-1 conf inactive
N=C1S/C(=C\c2cccc3ccccc23)C(=O)N1c1ccc(F)cc1	none
Cc1ccc(C(=O)NC(=S)Nc2ccc(CN3CCOCC3)cc2)cc1	tim23-1 inh 52.4 | tim23-1 conf inactive
COc1cc2cnc(-c3ccccc3)cc2cc1OC	tim23-1 inh 52 (no result: NALP1 inh) | tim23-1 conf 44
c1cnc2c(c1)ccc1cccnc12	NALP1 inh 54!, tim23-1 inh 59! | tim23-1 conf 44
O=C1OCCN1C(=O)[C@H]1[C@H](c2ccc(F)cc2)C(c2ccccc2)=NN1c1ccccc1	tim23-1 inh 71.6 (no result: NALP1 inh, NALP3 yeast inh) | tim23-1 conf inactive
Oc1ccc(Br)cc1C=Nc1cccn2cc(-c3ccccc3)nc12	tim23-1 inh 54 | tim23-1 conf 54
CC(C)(C)NC(=O)CSc1nc(-c2ccc(F)cc2)cs1	tim23-1 inh 77 | tim23-1 conf inactive
CCCCCCCCCCCCCCCC(O)C(N)CO (centres undefined)	tim23-1 inh 52 | tim23-1 conf 44
CC(=O)NNC(=S)NCCc1ccccc1	none
CCOC(=O)C1=CN(Cc2cccc(F)c2)S(=O)(=O)N(C)C1c1cccc(OC)c1 (centres undefined)	tim23-1 inh 52 (no result: NALP1 inh, NALP3 yeast inh) | tim23-1 conf inactive
O=C(O)c1cccc(N2C(=O)c3cc4cccc(Br)c4cc3C2=O)c1	none | tim23-1 conf inactive
Oc1ccc(Br)cc1CNc1cnc2ccccc2c1	tim23-1 inh 76 | tim23-1 conf 68
CC(C)(C)SCCNC(=O)c1ccc(Cl)c([N+](=O)[O-])c1	tim23-1 inh 53 | tim23-1 conf inactive
Cc1noc(C)c1C(=O)OCC(=O)C12CC3CC(CC(C3)C1)C2	none
COC(=O)c1sccc1NC(=O)Nc1ccc(C)c(C)c1	tim23-1 inh 60 | tim23-1 conf 49
Oc1ccc2ccccc2c1/C=N/c1nccs1	tim23-1 inh 57 | tim23-1 conf 60
CCN=c1scc(-c2ccc(F)cc2)n1/N=C/c1ccccn1	tim23-1 inh 58 | tim23-1 conf 70
Cc1ccc(-c2cc(-c3ccccc3)nc(N(C)N)n2)cc1	tim23-1 inh 56 | tim23-1 conf 53
CCn1c(SCC(=O)Nc2nc3ccc(C)cc3s2)nc2c(c1=O)SC(C)C2 (centres undefined)	tim23-1 inh 52.0 | tim23-1 conf 47.4
OCC[C@@H]1C[C@H](O)[C@@H](O)[C@@]2(OCCCc3ccccc32)O1	none
O=C(N/N=C/c1cc(Br)cc([N+](=O)[O-])c1O)c1ccc(NC(=O)c2ccc(F)cc2)cc1	none
CCOC(=O)C1=CN(Cc2ccco2)S(=O)(=O)N(C)C1c1ccc(F)c(Cl)c1 (centres undefined)	none (no result: NALP1 inh, NALP3 yeast inh)
CCCCN(C(=O)c1ccc2c(c1)OCCO2)c1c(N)n(CC(C)C)c(=O)[nH]c1=O	tim23-1 inh 58 (no result: NALP1 inh) | tim23-1 conf 58
CC1CCCCN1C(=O)c1ccc(CS(=O)(=O)Cc2ccccc2)cc1 (centres undefined)	none
O=C(NCc1ccccc1)C1CCC(=O)N(CCCN2CCCC2=O)C1 (centres undefined)	none
CN(C)/C=C1/C=C(c2ccccc2)OC1=O	tim23-1 inh 56.0 | tim23-1 conf 40.8
O=C(/C=C/c1c(F)cccc1Cl)N1CCc2ccccc2C1	tim23-1 inh 59 | tim23-1 conf 59
COc1cc(C)ccc1OCc1cc(C(=O)N2CCN(C3CCCCC3)CC2)no1	none
O=C(CSc1cccc[n+]1[O-])CSc1cccc[n+]1[O-]	tim23-1 inh 71 | tim23-1 conf 61
Brc1ccc2ncnc(NCc3ccco3)c2c1	none
Cc1cc(N=Cc2cc(Br)ccc2O)no1	tim23-1 inh 67.3 | tim23-1 conf inactive
O=c1oc(-c2ccccc2[N+](=O)[O-])nc2ccccc12	tim23-1 inh 55 | tim23-1 conf 51
Cc1ccc(/C=C/c2ccc(=O)n(Cc3ccc(F)cc3)n2)cc1	none

Assay outcomes (PubChem BioAssay)
